Measurements reported in PubChem BioAssay (Tox21).
Several values for one entry are separate records, joined by “and”; a condition that tells them apart may be missing. Equal values may be shown once. Records with an inconclusive call do not appear. Some structures have more than one record in an assay (separate samples or runs), and their calls can disagree. Activity calls are given as the source filed them. Unless noted, calls follow the shape of the dose curve; as a rule, active = well fitted curve in the direction sought with a large enough effect in the repeat runs; inconclusive = weak or mixed curves; inactive = no such curve, though single readings can be large; an effect the other way counts as inactive or inconclusive.

How the values were obtained:
[1] = biological target: Bile acid receptor (Homo sapiens) (UniProt Q96RI1); assay: qHTS assay to identify small molecule antagonists of the farnesoid-X-receptor (FXR) signaling pathway (AID 743217; active = well fitted inhibition curve with a large enough effect in the signal ratio in the repeat runs, not every such curve was filed as active; the % refers to the signal ratio)
Chain of Bile acid receptor (Homo sapiens) (Q96RI1 whole entry, looked up): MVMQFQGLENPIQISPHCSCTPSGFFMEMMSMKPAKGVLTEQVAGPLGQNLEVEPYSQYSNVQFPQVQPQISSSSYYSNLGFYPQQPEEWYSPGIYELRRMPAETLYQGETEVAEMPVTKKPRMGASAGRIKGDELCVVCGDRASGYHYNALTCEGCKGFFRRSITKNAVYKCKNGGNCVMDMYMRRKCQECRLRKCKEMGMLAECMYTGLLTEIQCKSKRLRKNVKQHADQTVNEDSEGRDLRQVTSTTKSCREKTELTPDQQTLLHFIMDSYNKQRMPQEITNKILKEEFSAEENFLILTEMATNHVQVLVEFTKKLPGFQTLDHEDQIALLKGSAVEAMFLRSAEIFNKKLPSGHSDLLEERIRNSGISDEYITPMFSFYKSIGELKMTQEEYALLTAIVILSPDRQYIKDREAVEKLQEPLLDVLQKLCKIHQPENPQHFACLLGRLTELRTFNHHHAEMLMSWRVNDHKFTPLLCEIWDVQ
Method in brief: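 Test compounds are pin-transferred onto FXR-bla HEK 293T cells, then chenodeoxycholic acid is added at 50 uM final. After 16 h at 37 °C, LiveBLAzer B/G substrate is applied for 2 h at room temperature and fluorescence read.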

[2] = qHTS assay to identify small molecule agonists of the farnesoid-X-receptor (FXR) signaling pathway - cell viability counter screen (AID 743218); also: nearly all actives have a fitted effect of over 45% in size
Method in brief: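 Quantitative HTS counter screen measuring ATP-based viability via CellTiter-Glo luminescence in HEK 293T cells carrying a UAS-driven beta-lactamase reporter, after 16 h compound exposure at 37 C.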

[3] = biological target: Bile acid receptor (Homo sapiens) (UniProt Q96RI1); assay: qHTS assay to identify small molecule agonists of the farnesoid-X-receptor (FXR) signaling pathway (AID 743220; active = well fitted activation curve with a large enough effect in the signal ratio in the repeat runs, not every such curve was filed as active; the % refers to the signal ratio)
Method in brief: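 FXR-UAS-bla HEK 293T cells carrying a UAS-driven beta-lactamase reporter were plated for 5 h at 37C/5% CO2, then exposed to DMSO-dissolved Tox21 10K compounds for 16 h at 37C. A LiveBLAzer B/G FRET substrate was loaded for 2 h at room temperature before fluorescence reading.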

[4] = qHTS assay to identify small molecule antagonists of the farnesoid-X-receptor (FXR) signaling pathway - cell viability counter screen (AID 743221; active = well fitted cell-killing curve with a large enough effect in the repeat runs, not every such curve was filed as active; also: nearly all actives have a fitted effect of over 50% in size)
Method in brief: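 Quantitative HTS of the Tox21 10K library run in parallel with the beta-lactamase reporter read. HEK 293T cells carrying a UAS-driven bla reporter got compound and 50 uM CDCA (final) for 16 h; ATP-based luminescence followed.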

[5] = biological target: Vitamin D3 receptor (Homo sapiens) (UniProt P11473); assay: qHTS assay to identify small molecule agonists of the vitamin D receptor (VDR) signaling pathway (AID 743222; calls by dose curve)
Chain of Vitamin D3 receptor (Homo sapiens) (P11473 whole entry, looked up): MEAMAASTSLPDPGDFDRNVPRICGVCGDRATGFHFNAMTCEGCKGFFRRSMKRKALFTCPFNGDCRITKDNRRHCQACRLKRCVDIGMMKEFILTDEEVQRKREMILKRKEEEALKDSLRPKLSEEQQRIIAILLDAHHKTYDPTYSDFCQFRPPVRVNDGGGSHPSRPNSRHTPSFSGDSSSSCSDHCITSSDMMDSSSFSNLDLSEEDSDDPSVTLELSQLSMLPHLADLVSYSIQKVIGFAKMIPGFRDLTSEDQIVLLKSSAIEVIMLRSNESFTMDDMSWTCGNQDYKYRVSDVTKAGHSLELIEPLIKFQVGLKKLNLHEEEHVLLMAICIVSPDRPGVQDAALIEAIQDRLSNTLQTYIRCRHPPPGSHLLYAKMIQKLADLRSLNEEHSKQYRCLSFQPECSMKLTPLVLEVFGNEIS
Method in brief: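 Tox21 cell reporter format: VDR-bla line, 16 h compound exposure in 5% CO2 at 37C, then fluorescence intensity after 2 h with LiveBLAzer B/G FRET substrate.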

[6] = qHTS assay to identify small molecule agonists of the vitamin D receptor (VDR) signaling pathway - cell viability counter screen (AID 743224); also: series mostly up to about 63 µM; nearly all actives have a fitted effect of over 50% in size
Method in brief: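 CellTiter-Glo viability readout on VDR-bla cells, measured after 16 h of compound treatment at 37C in the same wells.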

[7] = qHTS assay to identify small molecule antagonists of the vitamin D receptor (VDR) signaling pathway - cell viability counter screen (AID 743225); also: nearly all actives have a fitted effect of over 50% in size
Method in brief: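 Cells (VDR-UAS-bla HEK 293T) are plated, rested 4 h at 37C, dosed with compound and 3 nM final 1-alpha,25-dihydroxy vitamin D3, and incubated 16 h. Viability is taken from CellTiter-Glo luminescence in the reporter wells.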

[8] = qHTS assay to identify small molecule agonists of the NFkB signaling pathway - cell viability counter screen (AID 1159515; calls by dose curve; also: series mostly up to about 61 µM; nearly all actives have a fitted effect of over 55% in size)
Method in brief: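 Tox21 library compounds were tested for cytotoxicity against NFkB-bla ME-180 cells during a 5 hr exposure at 37 C. CellTiter-Glo luminescence served as the viability read-out.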

[9] = qHTS assay to identify small molecule agonists of the endoplasmic reticulum stress response signaling pathway (AID 1159516; active = well fitted activation curve with a large enough effect in the signal ratio in the repeat runs, not every such curve was filed as active; the % refers to the signal ratio)
Method in brief: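 Fluorescence at 460 and 530 nm (405 nm excitation) reports beta-lactamase from an ER stress response element in HeLa cells treated 5 hr at 37 C.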

[10] = qHTS assay to identify small molecule agonists of the endoplasmic reticulum stress response signaling pathway - cell viability counter screen (AID 1159517; calls by dose curve; also: series mostly up to about 61 µM; nearly all actives have a fitted effect of over 50% in size)
Method in brief: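 Steps: seed 1,500 ESRE-bla HeLa cells per well; incubate overnight at 37 C, 5% CO2; add compounds in DMSO for 5 hr; run FRET substrate 2 hr RT; add CellTiter-Glo, wait 30 min, read luminescence.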

[11] = qHTS assay to identify small molecule antagonists of the retinoid-related orphan receptor gamma (ROR-gamma) signaling pathway - cell viability counter screen (AID 1159520); also: nearly all actives have a fitted effect of over 50% in size
Method in brief: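 Tet-on ROR gamma CHO cells were given compounds for 2 hr, then doxycycline hyclate at 1 uM final, and incubated 16 hr at 37 C. Viability was measured as ATP content by CellTiter-Glo luminescence.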

[12] = biological target: Nuclear receptor ROR-gamma (Homo sapiens) (UniProt P51449); assay: qHTS assay to identify small molecule antagonists of the retinoid-related orphan receptor gamma (ROR-gamma) signaling pathway (AID 1159521; also: nearly all actives have a fitted effect of over 50% in size; also: potency is read from the fitted curve at half-maximal effect)
Method in brief: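 RORγ antagonism is scored from reduced reporter luminescence in Tet-on CHO cells. Induction used 1 uM final doxycycline hyclate for 16 h at 37 C, following a 2 h compound exposure.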

[13] = qHTS assay to identify small molecule agonists of the AP-1 signaling pathway - cell viability counter screen (AID 1159525; calls by dose curve; also: nearly all actives have a fitted effect of over 55% in size; also: potency is read from the fitted curve at half-maximal effect)
Method in brief: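 Same-well cytotoxicity counter screen of the Tox21 10K library in ME-180 cells. The readout is ATP-dependent luminescence after 5 h compound treatment. Data are normalised to DMSO and tetra n-octyl ammonium bromide controls.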

[14] = qHTS assay to identify small molecule agonists of the AP-1 signaling pathway (AID 1159526; calls by dose curve)
[15] = biological target: Retinoic acid receptor RXR-alpha (Homo sapiens) (UniProt P19793); assay: qHTS assay to identify small molecule agonists of the RXR signaling pathway (AID 1159527; calls by dose curve; also: nearly all actives have a fitted effect of over 35% in size)
Chain of Retinoic acid receptor RXR-alpha (Homo sapiens) (P19793 whole entry, looked up): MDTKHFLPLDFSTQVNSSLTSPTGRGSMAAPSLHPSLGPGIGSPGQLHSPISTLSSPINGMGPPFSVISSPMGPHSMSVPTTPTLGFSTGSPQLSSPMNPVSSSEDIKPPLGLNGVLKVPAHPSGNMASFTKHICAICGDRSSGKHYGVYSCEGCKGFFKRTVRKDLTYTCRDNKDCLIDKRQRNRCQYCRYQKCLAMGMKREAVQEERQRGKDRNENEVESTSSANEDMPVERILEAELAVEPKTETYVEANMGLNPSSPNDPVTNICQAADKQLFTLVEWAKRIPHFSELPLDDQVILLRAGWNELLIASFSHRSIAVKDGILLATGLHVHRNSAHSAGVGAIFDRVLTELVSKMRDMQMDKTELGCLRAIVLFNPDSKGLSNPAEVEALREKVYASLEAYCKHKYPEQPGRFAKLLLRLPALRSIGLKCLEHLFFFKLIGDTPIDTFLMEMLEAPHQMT
Method in brief: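 qHTS of the Tox21 10K library in GeneBLAzer RXR-alpha HEK 293T cells carrying a beta-lactamase reporter […]; 16 hr treatment, 9-cis retinoic acid as agonist control, FRET read-out.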

[16] = qHTS assay to identify small molecule agonists of the RXR signaling pathway - cell viability counter screen (AID 1159529)
Method in brief: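 Cell viability is measured by CellTiter-Glo luminescence, 30 min at room temperature, in wells already read for beta-lactamase. Engineered HEK 293T cells (RXR-alpha-UAS-bla) are dosed 16 hr at 37 C. Tetraoctyl ammonium bromide serves as positive control.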

[17] = biological target: Peroxisome proliferator-activated receptor delta (Homo sapiens) (UniProt Q03181); assay: qHTS assay to identify small molecule agonists of the peroxisome proliferator-activated receptor delta (PPARd) signaling pathway (AID 743212; calls by dose curve)
Chain of Peroxisome proliferator-activated receptor delta (Homo sapiens) (Q03181 whole entry, looked up): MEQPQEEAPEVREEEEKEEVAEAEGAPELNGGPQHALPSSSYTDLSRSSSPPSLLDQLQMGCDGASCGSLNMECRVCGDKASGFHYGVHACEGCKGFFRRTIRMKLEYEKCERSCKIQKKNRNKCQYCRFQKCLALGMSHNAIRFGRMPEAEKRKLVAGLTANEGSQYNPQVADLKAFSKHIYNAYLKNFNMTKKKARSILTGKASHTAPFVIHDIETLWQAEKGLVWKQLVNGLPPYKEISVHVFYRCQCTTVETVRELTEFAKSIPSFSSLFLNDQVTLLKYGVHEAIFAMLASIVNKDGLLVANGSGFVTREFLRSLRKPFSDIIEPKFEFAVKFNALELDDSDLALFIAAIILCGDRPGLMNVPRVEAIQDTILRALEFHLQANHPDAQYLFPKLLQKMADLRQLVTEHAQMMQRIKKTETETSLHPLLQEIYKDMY
Method in brief: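 Read-out: beta-lactamase FRET fluorescence after 2 h room-temperature incubation with LiveBLAzer B/G substrate. Cells were HEK293H carrying a UAS-bla reporter for PPARd, treated at 37 C with DMSO-dissolved compounds.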

[18] = qHTS assay to identify small molecule antagonists of the peroxisome proliferator-activated receptor delta (PPARd) signaling pathway - cell viability counter screen (AID 743213); also: nearly all actives have a fitted effect of over 50% in size
Method in brief: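 PPARd-bla HEK293H cells were treated with compounds plus agonist L165041 (300 nM final) for 17 h at 37 C. Viability was then read in the same wells by CellTiter-Glo luminescence after 30 min at room temperature.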

[19] = biological target: Vitamin D3 receptor (Homo sapiens) (UniProt P11473); assay: qHTS assay to identify small molecule antagonists of the vitamin D receptor (VDR) signaling pathway (AID 743223; active = well fitted inhibition curve with a large enough effect in the signal ratio in the repeat runs, not every such curve was filed as active; the % refers to the signal ratio)
Method in brief: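 Fluorescence from LiveBLAzer B/G FRET substrate, read after 2 h at room temperature, reflects beta-lactamase reporter activity in VDR-bla cells treated 16 h at 37C with compounds and agonist 1alpha,25-dihydroxyvitamin D3 (3 nM final).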

[20] = biological target: Peroxisome proliferator-activated receptor delta (Homo sapiens) (UniProt Q03181); assay: qHTS assay to identify small molecule antagonists of the peroxisome proliferator-activated receptor delta (PPARd) signaling pathway (AID 743215; active = well fitted inhibition curve with a large enough effect in the signal ratio in the repeat runs, not every such curve was filed as active; the % refers to the signal ratio;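 also: cells stimulated with agonist L165041 at 300 nM final during compound exposure; series mostly up to about 62 µM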)
Method in brief: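 Here, a reporter line (HEK293H, beta-lactamase under a UAS) measures PPARd signaling. Compounds are tested against agonist L165041 at 300 nM final concentration over 17 h at 37 C, with fluorescence read after substrate.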

Measured: Potency

CS(=O)(=O)NC(=O)c1cc(Oc2ccc(C(F)(F)F)cc2Cl)ccc1[N+](=O)[O-]
inactive: [1] | [2] | [3] | [4] | [5] | [6] | [7] | [8] | [9] | [10] | [11] | [12] | [13] | [14] | [15] | [16]

Cc1cc(Cl)ccc1N=CN(C)C
inactive: [17] | [18] | [4] | [19] | [6] | [7] | [8] | [9] | [10] | [11] | [12] | [13] | [14] | [15] | [16]

CC1(C)C(C(=O)OC(C#N)c2cccc(Oc3ccccc3)c2)C1(C)C (stereo not given)
inactive: [17] | [18] | [3] | [4] | [19] | [6] | [7] | [8] | [9] | [10] | [11] | [13] | [14] | [16]
active: [12] 48.9 µM

ClC(Cl)(Cl)c1ccccc1
inactive: [17] | [18] | [1] | [2] | [3] | [4] | [5] | [19] | [6] | [7] | [8] | [9] | [10] | [11] | [12] | [13] | [14] | [16]

Nc1ccc([N+](=O)[O-])cc1N
34.7 µM (active) and inactive: [13]
inactive: [17] | [18] | [2] | [4] | [5] | [19] | [6] | [7] | [8] | [9] | [10] | [11] | [14] | [16]
active: [12] 9.68 µM and 30.6 µM

Nc1ccc2ccccc2c1
inactive: [2] | [4] | [19] | [6] | [7] | [8] | [9] | [10] | [11] | [12] | [13] | [14] | [16]

CCC/C=N/O
inactive: [18] | [1] | [2] | [3] | [4] | [5] | [19] | [6] | [7] | [8] | [9] | [10] | [11] | [12] | [13] | [14] | [16]

CCCCOCC1CO1 (stereo not given)
inactive: [17] | [1] | [2] | [3] | [4] | [19] | [6] | [7] | [8] | [9] | [10] | [11] | [12] | [13] | [14] | [16]

CCOC(=O)c1ccccc1N
inactive: [17] | [18] | [20] | [1] | [3] | [4] | [19] | [6] | [7] | [8] | [9] | [10] | [11] | [12] | [13] | [14] | [16]

ClC(Cl)(Cl)Br
inactive: [17] | [1] | [2] | [3] | [4] | [5] | [19] | [6] | [7] | [8] | [9] | [10] | [11] | [12] | [13] | [14] | [16]

O=C1CCCO1
inactive: [17] | [20] | [1] | [2] | [3] | [4] | [5] | [19] | [6] | [7] | [8] | [9] | [10] | [11] | [12] | [13] | [14] | [16]

C[C@]12CCC(=O)C=C1CC[C@@H]1[C@@H]2CC[C@@]2(C)[C@H]1CC[C@]2(C)O
inactive: [17] | [2] | [4] | [6] | [7] | [8] | [9] | [10] | [11] | [13] | [14] | [16]
active: [12] 15.5 µM and 26.6 µM

CCNc1nc(Cl)nc(NC(C)(C)C#N)n1
inactive: [17] | [18] | [2] | [4] | [6] | [7] | [8] | [9] | [10] | [11] | [12] | [13] | [14] | [16]

COP(=O)(NC(C)=O)SC (stereo not given)
inactive: [17] | [18] | [4] | [5] | [19] | [6] | [7] | [8] | [9] | [10] | [11] | [12] | [13] | [14] | [16]

O=NN(c1ccccc1)c1ccccc1
inactive: [17] | [20] | [1] | [3] | [4] | [6] | [7] | [8] | [9] | [10] | [11] | [12] | [13] | [14] | [16]

Clc1cccc(Cl)c1
inactive: [17] | [18] | [20] | [2] | [4] | [5] | [19] | [6] | [7] | [8] | [9] | [10] | [11] | [13] | [14] | [16]
active: [12] 30.4 µM

COc1ccc(C=O)cc1OC
inactive: [4] | [6] | [7] | [8] | [9] | [10] | [11] | [12] | [13] | [14] | [16]

CC(C)=CC1C(C(=O)OCc2cccc(Oc3ccccc3)c2)C1(C)C (stereo not given)
inactive: [17] | [18] | [20] | [1] | [3] | [4] | [5] | [19] | [6] | [7] | [8] | [9] | [10] | [11] | [12] | [13] | [14]
